Counter-ions that a name gives are not always drawn. ± gives the standard deviation of the averaged measurements.
What was measured:
Test in all cases: growth (OD600 after 10 h); higher = more growth (less inhibition)
[1] = system: E. coli TESEC Alr+ wild-type control; details: compound 0.1 mM; raw OD600 reference: median of DMSO wells 0.241, cell-free background 0.041
Protocol: (§1)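 TESEC Mtb Alr E. coli, or the Alr+ wild-type control, in 384-well plates with Prestwick library compounds at 0.1 mM and 1% DMSO, across arabinose induction levels of 1E3 to 1E7 nM. Growth is read as OD600 after 10 h at 37 °C in triplicate biological replicates.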

E. coli TESEC Mtb Alr [2] = details: compound 0.1 mM
Protocol: as §1

E. coli TESEC Mtb Asd = details: compound 0.1 mM
Protocol: (§2)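 TESEC E. coli strains in which the native enzyme is deleted and replaced by arabinose-inducible Mtb Asd, DapB, CysH or TrpD, each grown in its selective medium. Strains were screened against the Prestwick library at 0.1 mM and 1% DMSO in 384-well format at low and high arabinose induction. Growth is read as OD600 after 10 h in triplicate.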

E. coli TESEC Mtb DapB = details: compound 0.1 mM
Protocol: as §2

[3] = system: E. coli TESEC Alr+ wild-type control; details: compound 0.1 mM; raw OD600 reference: median of DMSO wells 0.49, cell-free background 0.052
Protocol: (§3)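 TESEC Mtb Alr E. coli (ΔaraC ΔtolC ΔentC Δalr ΔdadX, arabinose-inducible Mtb Alr) or the Alr+ wild-type control strain, grown in defined M9-fructose medium without D-alanine in 96-well plates with Prestwick library compounds at 0.1 mM and 1% DMSO. Low Alr induction is 0.1 µM arabinose and high induction is 10 mM arabinose.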

E. coli TESEC Mtb Alr [4] = details: compound 0.1 mM; remark: listed apart in the source
Protocol: as §3

[5] = arabinose 1000 nM, raw OD600 reference: median of DMSO wells 0.294, cell-free background 0.041
[6] = arabinose 10000 nM, raw OD600 reference: median of DMSO wells 0.264, cell-free background 0.041
[7] = arabinose 100000 nM, raw OD600 reference: median of DMSO wells 0.201, cell-free background 0.041
[8] = arabinose 1000000 nM, raw OD600 reference: median of DMSO wells 0.193, cell-free background 0.041
[9] = arabinose 10000000 nM, raw OD600 reference: median of DMSO wells 0.146, cell-free background 0.041
[10] = arabinose induction (level): High, raw OD600 reference: median of DMSO wells 0.331, cell-free background 0.041
[11] = arabinose induction (level): Low, raw OD600 reference: median of DMSO wells 0.417, cell-free background 0.041
[12] = arabinose induction (level): High, raw OD600 reference: median of DMSO wells […], cell-free background 0.041
[13] = arabinose induction (level): Low, raw OD600 reference: median of DMSO wells 0.227, cell-free background 0.041
[14] = arabinose 100 nM, raw OD600 reference: median of DMSO wells 0.413, cell-free background 0.052
[15] = arabinose 10000000 nM, raw OD600 reference: median of DMSO wells […], cell-free background 0.052

Row | SMILES | growth [1] | growth (E. coli TESEC Mtb Alr [2]; [5]) | growth (E. coli TESEC Mtb Alr [2]; [6]) | growth (E. coli TESEC Mtb Alr [2]; [7]) | growth (E. coli TESEC Mtb Alr [2]; [8]) | growth (E. coli TESEC Mtb Alr [2]; [9]) | growth (E. coli TESEC Mtb Asd; [10]) | growth (E. coli TESEC Mtb Asd; [11]) | growth (E. coli TESEC Mtb DapB; [12]) | growth (E. coli TESEC Mtb DapB; [13]) | growth [3] | growth (E. coli TESEC Mtb Alr [4]; [14]) | growth (E. coli TESEC Mtb Alr [4]; [15])
1 | CN(C)CCCO[C@@H]1[C@H]2OC(C)(C)O[C@H]2O[C@@H]1[C@H](O)CO [Amiprilose hydrochloride] | 0.23 ± 0.012 | 0.304 ± 0.024 | 0.262 ± 0.0085 | 0.196 ± 0.0086 | 0.185 ± 0.0074 | 0.137 ± 0.003 | 0.411 ± 0.073 | 0.385 ± 0.076 | 0.199 ± 0.017 | 0.269 ± 0.046 | 0.613 ± 0.04 | 0.405 ± 0.013 | 0.337 ± 0.022
2 | CCCc1nn(C)c2c(=O)[nH]c(-c3cc(S(=O)(=O)N4CCN(C)CC4)ccc3OCC)nc12 [Sildenafil] | 0.201 ± 0.016 | 0.235 ± 0.01 | 0.275 ± 0.014 | 0.186 ± 0.016 | 0.1606 ± 0.00076 | 0.1693 ± 0.0008 | 0.233 ± 0.013 | 0.399 ± 0.035 | 0.199 ± 0.01 | 0.27 ± 0.045 | 0.456 ± 0.045 | 0.406 ± 0.0068 | 0.2931 ± 0.0018
3 | N=C(NCCCCCCNC(=N)NC(=N)Nc1ccc(Cl)cc1)NC(=N)Nc1ccc(Cl)cc1 [Chlorhexidine] | 0.04463 ± 0.00035 | 0.0435 ± 0.00051 | 0.0456 ± 0.003 | 0.0447 ± 0.0014 | 0.04363 ± 0.00015 | 0.0449 ± 0.0005 | 0.0592 ± 0.0021 | 0.0584 ± 0.0011 | 0.0506 ± 0.0011 | 0.0542 ± 0.0085 | 0.0486 ± 0.0014 | 0.04807 ± 5.8e-05 | 0.054 ± 0.0013
4 | NC[C@@H]1O[C@H](O[C@H]2[C@@H](O)[C@H](O[C@@H]3[C@@H](O)[C@H](N)C[C@H](N)[C@H]3O[C@H]3O[C@H](CN)[C@@H](O)[C@H](O)[C@H]3N)O[C@@H]2CO)[C@H](N)[C@@H](O)[C@@H]1O [Neomycin sulfate] | 0.249 ± 0.0054 | 0.305 ± 0.009 | 0.287 ± 0.0035 | 0.219 ± 0.015 | 0.19 ± 0.005 | 0.163 ± 0.0028 | 0.271 ± 0.043 | 0.389 ± 0.021 | 0.187 ± 0.018 | 0.245 ± 0.041 | 0.453 ± 0.037 | 0.4232 ± 0.0036 | 0.343 ± 0.013
5 | CC(CCc1ccccc1)NCC(O)c1ccc(O)c(C(N)=O)c1 (stereo not drawn) [Labetalol hydrochloride] | 0.191 ± 0.006 | 0.246 ± 0.015 | 0.24 ± 0.011 | 0.174 ± 0.011 | 0.1371 ± 0.0012 | 0.137 ± 0.0031 | 0.26 ± 0.015 | 0.407 ± 0.046 | 0.186 ± 0.0091 | 0.209 ± 0.017 | 0.467 ± 0.024 | 0.413 ± 0.0048 | 0.321 ± 0.016
6 | OC(CCN1CCCCC1)(c1ccccc1)C1CCCCC1 (stereo not drawn) [Trihexyphenidyl-D,L Hydrochloride] | 0.222 ± 0.012 | 0.316 ± 0.019 | 0.265 ± 0.012 | 0.194 ± 0.0034 | 0.147 ± 0.0092 | 0.164 ± 0.0019 | 0.299 ± 0.04 | 0.43 ± 0.071 | 0.179 ± 0.016 | 0.22 ± 0.018 | 0.452 ± 0.031 | 0.4127 ± 0.0033 | 0.324 ± 0.024
7 | Cc1cc(NC(=O)C2=C(O)c3ccccc3S(=O)(=O)N2C)no1 [Isoxicam] | 0.25 ± 0.0032 | 0.255 ± 0.038 | 0.26 ± 0.0052 | 0.184 ± 0.033 | 0.184 ± 0.0038 | 0.135 ± 0.0033 | 0.252 ± 0.022 | 0.395 ± 0.081 | 0.199 ± 0.0028 | 0.216 ± 0.034 | 0.47 ± 0.018 | 0.412 ± 0.015 | 0.299 ± 0.037
8 | CC(C)Cc1ccc([C@H](C)C(=O)O)cc1 [S-(+)-ibuprofen] | 0.236 ± 0.012 | 0.269 ± 0.013 | 0.24 ± 0.006 | 0.166 ± 0.0055 | 0.194 ± 0.0082 | 0.129 ± 0.0024 | 0.262 ± 0.015 | 0.311 ± 0.0056 | 0.196 ± 0.014 | 0.18 ± 0.016 | 0.615 ± 0.082 | 0.402 ± 0.012 | 0.329 ± 0.004
9 | C[C@@H](O)[C@H]1C(=O)N2C(C(=O)O)=C(S[C@@H]3CN[C@H](C(=O)N(C)C)C3)[C@H](C)[C@H]12 [Meropenem] | 0.0404 ± 0.00057 | 0.0418 ± 0.0014 | 0.0448 ± 0.0059 | 0.0523 ± 0.0007 | 0.0817 ± 0.0057 | 0.0962 ± 0.003 | 0.138 ± 0.0038 | 0.0552 ± 0.0001 | 0.135 ± 0.0089 | 0.169 ± 0.013 | 0.0604 ± 0.0014 | 0.04557 ± 0.00025 | 0.0882 ± 0.013
10 | CO[C@@]1(NC(=O)CSCC#N)C(=O)N2C(C(=O)O)=C(CSc3nnnn3C)CS[C@@H]21 [Cefmetazole sodium salt] | 0.0393 ± 0.0013 | 0.0392 ± 0.0012 | 0.0395 ± 0.00076 | 0.0392 ± 0.0027 | 0.03973 ± 5.8e-05 | 0.03957 ± 0.00025 | 0.0524 ± 0.0042 | 0.0557 ± 0.0072 | 0.0493 ± 0.0012 | 0.0513 ± 0.0023 | 0.0516 ± 0.012 | 0.0461 ± 0.00055 | 0.0549 ± 0.0037
11 | COc1ccc2c(c1)c(CC(=O)O)c(C)n2C(=O)c1ccc(Cl)cc1 [Indomethacin] | 0.141 ± 0.0034 | 0.186 ± 0.008 | 0.2 ± 0.0069 | 0.124 ± 0.0036 | 0.0963 ± 0.0012 | 0.105 ± 0.0024 | 0.172 ± 0.017 | 0.196 ± 0.036 | 0.156 ± 0.0079 | 0.214 ± 0.073 | 0.392 ± 0.0071 | 0.366 ± 0.032 | 0.143 ± 0.0065
12 | CC(N)CCCC(C)(C)O (stereo not drawn) [Heptaminol hydrochloride] | 0.252 ± 0.0036 | 0.285 ± 0.011 | 0.26 ± 0.013 | 0.204 ± 0.04 | 0.1796 ± 0.0016 | 0.141 ± 0.0064 | 0.357 ± 0.015 | 0.442 ± 0.022 | 0.188 ± 0.0059 | 0.195 ± 0.02 | 0.501 ± 0.054 | 0.407 ± 0.011 | 0.36 ± 0.0092
13 | NCCCC(O)(P(=O)(O)O)P(=O)(O)O [Alendronate sodium] | 0.259 ± 0.0047 | 0.305 ± 0.013 | 0.265 ± 0.007 | 0.24 ± 0.033 | 0.178 ± 0.0032 | 0.162 ± 0.0058 | 0.343 ± 0.043 | 0.414 ± 0.04 | 0.214 ± 0.022 | 0.227 ± 0.019 | 0.514 ± 0.051 | 0.422 ± 0.012 | 0.204 ± 0.023
14 | CN(C)C(=O)C(CCN1CCC(O)(c2ccc(Cl)cc2)CC1)(c1ccccc1)c1ccccc1 [Loperamide hydrochloride] | 0.0426 ± 0.00061 | 0.0401 ± 0.00042 | 0.0402 ± 0.00044 | 0.0412 ± 0.00047 | 0.0404 ± 0.0001 | 0.04237 ± 0.00015 | 0.0486 ± 0.00055 | 0.0487 ± 0.00055 | 0.0489 ± 0.00058 | 0.0571 ± 0.017 | 0.0784 ± 0.034 | 0.4189 ± 0.00099 | 0.0518 ± 0.00072
15 | CC(=O)Oc1ccccc1C(=O)Oc1ccccc1C(=O)O [Acetylsalicylsalicylic acid] | 0.253 ± 0.0046 | 0.275 ± 0.0063 | 0.266 ± 0.016 | 0.203 ± 0.011 | 0.181 ± 0.0064 | 0.142 ± 0.0078 | 0.325 ± 0.1 | 0.421 ± 0.069 | 0.19 ± 0.014 | 0.209 ± 0.0043 | 0.449 ± 0.04 | 0.4179 ± 0.0027 | 0.352 ± 0.023
16 | CN(C/C=C/C#CC(C)(C)C)Cc1cccc2ccccc12 [Terbinafine] | 0.214 ± 0.0072 | 0.272 ± 0.0085 | 0.226 ± 0.025 | 0.177 ± 0.0062 | 0.085 ± 0.0043 | 0.174 ± 0.0062 | 0.296 ± 0.046 | 0.41 ± 0.037 | 0.182 ± 0.047 | 0.218 ± 0.03 | 0.358 ± 0.013 | 0.145 ± 0.035 | 0.0574 ± 0.0026
